# In PubChem BioAssay (EPA / NIEHS):
# Where “and” joins values, the source holds several entries; their conditions need not be identical. Equal values may be shown once. A structure can be active in one record and inactive in another. Calls of active or inactive are those of the source. Rule for the calls: active = hit-call score of the fitted dose curve at least 0.9, where 1 is the maximum; inactive = score below 0.9.
# Columns and labels:
# [1] = CEETOX_H295R_PROG: CeeTox H295R High-throughput Steroidogenesis Assay for Progesterone (PROG) (AID 2283442); conditions: actives raise or lower the signal
# How it was run: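 Measured analyte is progesterone secreted by H295R cells at 48 h of chemical treatment, following 10 uM forskolin priming. Quantitation used HPLC-MS/MS against a 7-point standard curve; cytotoxicity was checked by MTT absorbance.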
# [2] = read-out: Tumor necrosis factor receptor superfamily member 6 (Homo sapiens) (UniProt P25445); assay: LTEA_HepaRG_FAS: Life Technologies and Expression Analysis (LTEA) Assay for Fas cell surface death receptor (FAS) using HepaRG (AID 2283447); conditions: mRNA level, 48 h; actives raise or lower the signal
# How it was run: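 Differentiated HepaRG cells in serum-free induction medium were exposed 48 h to 8 half-log concentrations up to 100 uM in 0.5% DMSO, in duplicate. FAS mRNA was measured by qRT-PCR normalised to ACTB, GAPDH and POLR2A; bidirectional fit versus DMSO.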
# [3] = read-out: Fatty acid synthase (Homo sapiens) (UniProt P49327); assay: LTEA_HepaRG_FASN: Life Technologies and Expression Analysis (LTEA) Assay for Fatty Acid Synthase (FASN) using HepaRG (AID 2283448); conditions: mRNA level, 48 h; actives raise or lower the signal;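 for AC50: differentiated human HepaRG liver cells in serum-free induction medium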
# How it was run: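 FASN transcript measured by TaqMan qRT-PCR, normalised to three housekeeping genes, after 48 h chemical exposure of HepaRG cells. Eight-point half-log series from 100 uM in 0.5% DMSO, duplicates; gain or loss fitted against vehicle.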
# [4] = read-out: Cyclin D2 (CCND2), CCND2 (gene 894); assay: LTEA_HepaRG_CCND2: Life Technologies and Expression Analysis (LTEA) Assay for Cyclin D2 (CCND2) using HepaRG (AID 2283449); conditions: mRNA level, 48 h; actives raise or lower the signal;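 note: CCND2 transcript measured by TaqMan qRT-PCR and normalised to three housekeeping genes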
# How it was run: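 HepaRG, 48 h dosing, 8-pt half-log curve from 100 uM, 0.5% DMSO; duplicate wells. Readout: CCND2 transcript by microfluidic qRT-PCR, housekeeping-normalised; bidirectional fit vs DMSO baseline.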
# [5] = read-out: Cyclin Dependent Kinase Inhibitor 1A (CDKN1A), CDKN1A (gene 1026); assay: LTEA_HepaRG_CDKN1A: Life Technologies and Expression Analysis (LTEA) Assay for Cyclin Dependent Kinase Inhibitor 1A (CDKN1A) using HepaRG (AID 2283450); conditions: mRNA level, 48 h; actives raise or lower the signal
# How it was run: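 Gain or loss of CDKN1A transcript is scored by bidirectional fitting against 0.5% DMSO vehicle. Human HepaRG cultures receive chemicals for 48 h across an 8-point series peaking at 100 uM; expression comes from qRT-PCR.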
# [6] = read-out: Cyclin D1 (CCND1), CCND1 (gene 595); assay: LTEA_HepaRG_CCND1: Life Technologies and Expression Analysis (LTEA) Assay for Cyclin D1 (CCND1) using HepaRG (AID 2283451); conditions: mRNA level, 48 h; actives raise or lower the signal;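 for AC50: differentiated human HepaRG liver cells in serum-free induction medium; TaqMan qRT-PCR transcript level normalised to ACTB GAPDH and POLR2A housekeeping genes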
# How it was run: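 Expression change is measured by qRT-PCR in HepaRG cells after 48 h treatment across eight concentrations topping at 100 uM, with duplicate wells and DMSO (0.5%) serving as baseline for bidirectional fitting.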
# [7] = read-out: catalase (CAT), CAT (gene 847); assay: LTEA_HepaRG_CAT: Life Technologies and Expression Analysis (LTEA) Assay for catalase (CAT) using HepaRG (AID 2283452); conditions: mRNA level, 48 h; actives raise or lower the signal;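 for AC50: TaqMan qRT-PCR signal normalized to ACTB GAPDH and POLR2A housekeeping genes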
# How it was run: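 HepaRG cells in serum-free induction medium, 0.5% DMSO vehicle, exposed 48 h in duplicate over 8 half-log concentrations from 100 uM. CAT mRNA measured by qRT-PCR, normalized to ACTB, GAPDH, POLR2A; bidirectional fit versus DMSO.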
# [8] = read-out: flavin-containing dimethylaniline monooxygenases 3 (FMO3), FMO3 (gene 2328); assay: LTEA_HepaRG_FMO3: Life Technologies and Expression Analysis (LTEA) Assay for flavin-containing dimethylaniline monooxygenases 3 (FMO3) using HepaRG (AID 2283453); conditions: mRNA level, 48 h; actives raise or lower the signal;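 for AC50: differentiated human HepaRG liver cells in serum-free induction medium; FMO3 transcript by TaqMan qRT-PCR normalized to ACTB GAPDH and POLR2A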
# How it was run: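 FMO3 transcript quantified by TaqMan qRT-PCR against three housekeeping genes after 48 h chemical exposure of HepaRG cells. Eight-point half-log series, top 100 uM, 0.5% DMSO vehicle; phenobarbital 1mM induction control; up- or down-regulation fitted.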
# [9] = read-out: Cytochrome P450 (CYP1A1), CYP1A1 (gene 1543); assay: LTEA_HepaRG_CYP1A1: Life Technologies and Expression Analysis (LTEA) Assay for Cytochrome P450 (CYP1A1) using HepaRG (AID 2283454); conditions: mRNA level, 48 h; actives raise or lower the signal
# How it was run: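 Using HepaRG cultures with 0.5% DMSO as vehicle, eight-concentration exposures (max 100 uM) lasted 48 h. Transcript levels were measured by TaqMan qRT-PCR and normalized to ACTB, GAPDH and POLR2A.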
# [10] = read-out: CFLAR gene, CFLAR (gene 8837); assay: LTEA_HepaRG_CFLAR: Life Technologies and Expression Analysis (LTEA) Assay for CFLAR gene using HepaRG (AID 2283455); conditions: mRNA level, 48 h; actives raise or lower the signal
# How it was run: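 qRT-PCR read-out (Fluidigm/TaqMan) of CFLAR mRNA, normalized to three housekeeping genes, in differentiated human HepaRG cells after 48 h chemical exposure; 8-point half-log series from 100 uM in 0.5% DMSO; bidirectional curve fitting versus DMSO.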
# Sequence of Fatty acid synthase (Homo sapiens) (P49327 whole entry, looked up): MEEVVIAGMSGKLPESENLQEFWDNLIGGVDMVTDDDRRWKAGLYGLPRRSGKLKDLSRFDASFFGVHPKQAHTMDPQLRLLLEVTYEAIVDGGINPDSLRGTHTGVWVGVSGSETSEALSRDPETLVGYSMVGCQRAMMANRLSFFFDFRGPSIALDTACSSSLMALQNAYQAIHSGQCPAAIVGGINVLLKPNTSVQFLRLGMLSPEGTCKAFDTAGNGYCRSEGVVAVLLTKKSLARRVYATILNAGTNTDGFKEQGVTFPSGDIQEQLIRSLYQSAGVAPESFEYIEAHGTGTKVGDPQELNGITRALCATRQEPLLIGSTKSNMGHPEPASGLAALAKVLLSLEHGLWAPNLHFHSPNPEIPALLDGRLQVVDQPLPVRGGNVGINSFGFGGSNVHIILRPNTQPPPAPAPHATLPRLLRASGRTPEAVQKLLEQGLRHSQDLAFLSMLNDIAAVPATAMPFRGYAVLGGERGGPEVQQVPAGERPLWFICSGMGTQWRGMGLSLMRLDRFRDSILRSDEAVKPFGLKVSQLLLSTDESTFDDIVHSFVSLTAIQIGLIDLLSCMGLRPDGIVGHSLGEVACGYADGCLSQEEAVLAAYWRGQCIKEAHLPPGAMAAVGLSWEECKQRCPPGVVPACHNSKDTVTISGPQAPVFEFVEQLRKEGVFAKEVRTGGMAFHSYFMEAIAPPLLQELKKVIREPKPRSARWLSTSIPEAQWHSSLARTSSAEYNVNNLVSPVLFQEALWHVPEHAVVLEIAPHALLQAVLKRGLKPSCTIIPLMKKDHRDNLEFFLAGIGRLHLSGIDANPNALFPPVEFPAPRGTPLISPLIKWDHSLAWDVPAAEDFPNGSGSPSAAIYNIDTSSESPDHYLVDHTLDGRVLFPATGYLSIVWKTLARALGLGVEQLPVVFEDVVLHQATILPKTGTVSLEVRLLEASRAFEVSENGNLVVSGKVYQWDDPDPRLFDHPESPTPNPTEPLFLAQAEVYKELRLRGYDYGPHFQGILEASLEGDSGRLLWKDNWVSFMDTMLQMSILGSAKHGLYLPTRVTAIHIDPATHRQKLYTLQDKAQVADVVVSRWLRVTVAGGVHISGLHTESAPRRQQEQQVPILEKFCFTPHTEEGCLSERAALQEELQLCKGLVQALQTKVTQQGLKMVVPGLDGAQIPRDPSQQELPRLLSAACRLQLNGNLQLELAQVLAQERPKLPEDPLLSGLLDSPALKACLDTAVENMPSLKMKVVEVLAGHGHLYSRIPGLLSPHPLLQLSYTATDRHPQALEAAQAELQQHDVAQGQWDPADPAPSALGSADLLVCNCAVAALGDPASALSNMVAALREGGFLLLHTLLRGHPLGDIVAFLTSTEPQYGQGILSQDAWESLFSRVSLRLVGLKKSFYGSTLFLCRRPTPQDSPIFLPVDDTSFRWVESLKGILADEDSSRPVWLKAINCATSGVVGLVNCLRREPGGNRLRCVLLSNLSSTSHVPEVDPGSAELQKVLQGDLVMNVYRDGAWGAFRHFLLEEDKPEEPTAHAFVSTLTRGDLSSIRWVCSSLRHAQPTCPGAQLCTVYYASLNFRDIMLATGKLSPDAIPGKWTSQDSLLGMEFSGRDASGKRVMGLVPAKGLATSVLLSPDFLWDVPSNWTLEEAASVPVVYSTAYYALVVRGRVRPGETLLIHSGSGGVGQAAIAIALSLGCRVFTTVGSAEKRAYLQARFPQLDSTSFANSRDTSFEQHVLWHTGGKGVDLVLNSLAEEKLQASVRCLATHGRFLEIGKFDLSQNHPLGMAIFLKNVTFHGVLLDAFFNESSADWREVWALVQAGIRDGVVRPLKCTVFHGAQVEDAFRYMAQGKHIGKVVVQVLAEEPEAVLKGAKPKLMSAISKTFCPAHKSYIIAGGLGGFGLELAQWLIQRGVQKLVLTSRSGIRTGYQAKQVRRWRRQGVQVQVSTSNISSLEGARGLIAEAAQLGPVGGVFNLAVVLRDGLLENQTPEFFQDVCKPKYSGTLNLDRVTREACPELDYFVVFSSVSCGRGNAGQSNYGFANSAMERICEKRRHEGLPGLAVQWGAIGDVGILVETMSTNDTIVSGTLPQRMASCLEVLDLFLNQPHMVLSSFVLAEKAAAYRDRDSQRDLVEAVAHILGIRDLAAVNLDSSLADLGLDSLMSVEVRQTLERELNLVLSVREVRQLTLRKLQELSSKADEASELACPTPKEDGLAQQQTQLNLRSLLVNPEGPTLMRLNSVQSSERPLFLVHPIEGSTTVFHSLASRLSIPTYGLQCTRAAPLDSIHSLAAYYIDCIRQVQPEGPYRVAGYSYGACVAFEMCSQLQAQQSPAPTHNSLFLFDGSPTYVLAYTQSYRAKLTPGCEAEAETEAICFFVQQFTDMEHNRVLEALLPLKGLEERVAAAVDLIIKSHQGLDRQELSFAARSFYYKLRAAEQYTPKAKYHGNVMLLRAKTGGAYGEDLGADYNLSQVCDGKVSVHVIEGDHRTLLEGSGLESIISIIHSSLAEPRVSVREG
Compound,outcome [1],outcome [2],outcome [3],outcome [4],outcome [5],outcome [6],outcome [7],outcome [8],AC50 [9],outcome [10],outcome [9],AC50 [2],AC50 [3],AC50 [5],AC50 [7],AC50 [8],AC50 [10],AC50 [6]
Cc1c(F)c(F)c(COC(=O)C2C(/C=C(\Cl)C(F)(F)F)C2(C)C)c(F)c1F (centres undefined),inactive,inactive,inactive,inactive,inactive,inactive,inactive,inactive,50 µM (active),inactive,–,–,–,–,–,–,–,–
CNC(=O)ON=CC(C)(C)SC,–,inactive,inactive,inactive,inactive,inactive,inactive,inactive,–,inactive,inactive,–,–,–,–,–,–,–
COP(N)(=O)SC (centres undefined),–,inactive,inactive,inactive,inactive,inactive,inactive,inactive,–,inactive,inactive,–,–,–,–,–,–,–
CC(C)(C)c1ccc(CSc2cnn(C(C)(C)C)c(=O)c2Cl)cc1,–,–,–,inactive,–,inactive,–,–,14.2 µM (active),inactive,–,1.9 µM (active),24 µM (active),2.3 µM (active),1.85 µM (active),2.68 µM (active),–,–
C#CCOS(=O)OC1CCCCC1Oc1ccc(C(C)(C)C)cc1 (centres undefined),–,–,–,inactive,–,inactive,–,–,–,–,inactive,44.8 µM (active),27.5 µM (active),12.9 µM (active),20.5 µM (active),27.2 µM (active),27.4 µM (active),–
O=C(O)COc1nc(Cl)c(Cl)cc1Cl,–,inactive,inactive,inactive,inactive,inactive,inactive,inactive,51 µM (active),inactive,–,–,–,–,–,–,–,–
N#Cc1cc(Br)c(O)c(Br)c1,–,inactive,–,inactive,–,–,–,–,73.6 µM (active),–,–,–,8.13 µM (active),10.1 µM (active),9.54 µM (active),12.7 µM (active),10 µM (active),10.4 µM (active)
CCCN(CCC)c1c([N+](=O)[O-])cc(S(N)(=O)=O)cc1[N+](=O)[O-],–,–,inactive,inactive,inactive,inactive,–,–,11.5 µM (active) and 50 µM (active) and 35.1 µM (active),inactive,–,–,94.6 µM (active) and 74.2 µM (active),96.1 µM (active),93.6 µM (active) and 50 µM (active) and 77.6 µM (active),95.4 µM (active) and 77.8 µM (active) and 76.4 µM (active),75.8 µM (active) and 76.8 µM (active),91.3 µM (active) and 79.8 µM (active)
CCCCC(CC)COC(=O)c1ccccc1C(=O)OCC(CC)CCCC (centres undefined),–,inactive,inactive,inactive,inactive,inactive,inactive,inactive,34.4 µM (active),inactive,–,–,–,–,–,–,–,–
CCCCOC(=O)c1ccccc1C(=O)OCCCC,–,inactive,inactive,inactive,inactive,inactive,inactive,inactive,–,inactive,inactive,–,–,–,–,–,–,–
CC(Oc1ccc(Cl)cc1Cl)C(=O)O (centres undefined),–,inactive,inactive,inactive,inactive,inactive,inactive,inactive,50 µM (active),inactive,–,–,–,–,–,–,–,–
COc1ccc(C(c2ccc(OC)cc2)C(Cl)(Cl)Cl)cc1,–,inactive,–,–,inactive,inactive,–,–,22.6 µM (active),inactive,–,–,80.5 µM (active),–,89.1 µM (active),79.5 µM (active),–,–
COC(=O)N(OC)c1ccccc1COc1ccn(-c2ccc(Cl)cc2)n1,–,–,inactive,–,–,inactive,–,–,13 µM (active),inactive,–,78.3 µM (active),–,79 µM (active),68.4 µM (active),75.7 µM (active),–,–
COC(=O)c1ccccc1C(=O)OC,–,inactive,inactive,inactive,inactive,inactive,inactive,inactive,–,inactive,inactive,–,–,–,–,–,–,–
CS/C(C)=N/OC(=O)N(C)SN(C)C(=O)O/N=C(\C)SC,–,inactive,inactive,inactive,inactive,inactive,inactive,inactive,–,inactive,inactive,–,–,–,–,–,–,–
OC(c1ccc(Cl)cc1)(c1cncnc1)c1ccccc1Cl (centres undefined),–,–,–,inactive,–,–,–,–,13 µM (active),inactive,–,81 µM (active),87.3 µM (active),70.5 µM (active),87.6 µM (active),77.8 µM (active),–,50 µM (active)
COc1cnc(OC)n2nc(NS(=O)(=O)c3c(OCC(F)F)cccc3C(F)(F)F)nc12,–,inactive,inactive,inactive,inactive,inactive,inactive,inactive,32.8 µM (active),inactive,–,–,–,–,–,–,–,–
CC(C)C1(C)N=C(c2nc3ccccc3cc2C(=O)O)NC1=O (centres undefined),–,inactive,inactive,–,inactive,inactive,inactive,inactive,34.6 µM (active),inactive,–,–,–,–,–,–,–,–
C=CCC1=C(C)[C@@H](OC(=O)[C@@H]2[C@@H](C=C(C)C)C2(C)C)CC1=O,–,inactive,inactive,inactive,inactive,inactive,inactive,inactive,63 µM (active),inactive,–,–,–,–,–,–,–,–
CN(C)C(=S)SSC(=S)N(C)C,–,inactive,inactive,inactive,inactive,inactive,inactive,inactive,–,inactive,inactive,–,–,–,–,–,–,–
CCc1nn(C)c(C(=O)NCc2ccc(C(C)(C)C)cc2)c1Cl,–,inactive,–,inactive,–,–,–,–,–,–,inactive,–,42.5 µM (active),3.24 µM (active),6.22 µM (active),14.2 µM (active),30.6 µM (active),0.382 µM (active)
COC(=O)C=C(C)OP(=O)(OC)OC,–,inactive,inactive,inactive,inactive,inactive,inactive,inactive,–,inactive,inactive,–,–,–,–,–,–,–
Fc1ccc(Oc2ccnc3cc(Cl)cc(Cl)c23)cc1,–,inactive,inactive,inactive,inactive,inactive,inactive,–,24 µM (active),inactive,–,–,–,–,–,85.8 µM (active),–,–
O=C(Nc1ccccc1)Nc1ccnc(Cl)c1,–,inactive,inactive,inactive,–,–,–,–,23.7 µM (active),inactive,–,–,–,50 µM (active),65.3 µM (active),69 µM (active),–,40.9 µM (active)
CCCCNC(=O)OCC#CI,–,–,inactive,inactive,inactive,inactive,inactive,–,50 µM (active),inactive,–,0.00316 µM (active),–,–,–,50 µM (active),–,–
COP(=S)(OC)Oc1nc(Cl)c(Cl)cc1Cl,–,inactive,inactive,inactive,inactive,inactive,inactive,inactive,80.5 µM (active),inactive,–,–,–,–,–,–,–,–
N#Cc1nn(-c2c(Cl)cc(C(F)(F)F)cc2Cl)c(N)c1S(=O)C(F)(F)F (centres undefined),–,–,–,inactive,–,–,–,–,14.9 µM (active),–,–,61.2 µM (active),58.1 µM (active),32.5 µM (active),29.5 µM (active),54.9 µM (active),50.2 µM (active),83.4 µM (active)
